We go through 39 molecules from PubChem BioAssay.

Entries with a potency or affinity are not part of this list. Results filed as inconclusive are left out. Active and inactive are the calls of the source.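 The calls were made as follows, unless noted: active = fitted dose curve reaches 40% lysis signal rise at or below the highest valid concentration tested for that sample; inconclusive = flat fit between 30% and 70%, or poor curve fit; inactive = signal falls, stays flat within 30%, or no crossing.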

A short description of one assay: fungal growth arrest, C. neoformans – Alamar Blue, cherry-picks, dose response (AID 686998;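 active = falling signal with fitted half-maximal potency no higher than twice the top valid tested dose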). Conditions: Cryptococcus neoformans growth, 24 h; series mostly up to 35 µM.
On to `Cc1noc(C)c1NC(=O)Nc1ccc2c(c1)C(=O)N(C)[C@H]1CC[C@H](CC(=O)N[C@H]3CCN(Cc4ccccc4)C3)O[C@H]1CO2`, for which the call was inactive. Same read-out and setting: the entry for `C[C@H](CO)N1C[C@H](C)[C@H](CN(C)C(=O)c2ccccn2)Oc2ncc(-c3ccccc3)cc2C1=O` is “inactive”.

Regarding `C[C@H]1CCCCO[C@@H](CN(C)C(=O)c2ccccc2)[C@@H](C)CN([C@@H](C)CO)C(=O)c2cc(NC(=O)c3ccncc3)ccc2O1`, the call was inactive. On the same count and under the same terms, then `COc1ccc(NC(=O)Nc2ccc3c(c2)C(=O)N([C@@H](C)CO)C[C@@H](C)[C@H](CN(C)C(=O)Cc2ccccc2)OCCCC[C@H](C)O3)cc1`, with “inactive”. Still for that read-out and setting: the entry for `Cc1cc(C)c(NC(=O)C(C)N2CCCCCC2)c(C)c1` (stereo unspecified) is “inactive”. Same read-out and setting: then `N#Cc1ccc(C23CC4(C2)[C@H](CN(Cc2ccc(-c5ccccc5)cc2)[C@@H]4c2ccccc2)C3c2ccc(C(F)(F)F)cc2)cc1` (stereo partly specified), with “inactive”. As for `C[C@@H]1CN([C@H](C)CO)C(=O)c2c(c3ccccc3n2C)-c2ccccc2CO[C@H]1CN(C)S(=O)(=O)c1cccs1`, the molecule was called inactive. Consider `C[C@H]1CN([C@@H](C)CO)C(=O)Cc2cc(NC(=O)CCCCCC(=O)Nc3ccccc3N)ccc2O[C@H]1CN(C)C(=O)Nc1ccccc1`, for which the molecule was called inactive.

Regarding `C[C@@H]1CCCCO[C@@H](CN(C)S(=O)(=O)c2cccs2)[C@H](C)CN([C@@H](C)CO)C(=O)c2cc(NC(=O)CCC(F)(F)F)ccc2O1`, the molecule was called inactive. The same measure, in the same setting: the entry for `CCC(=O)N1[C@@H]2Cn3c(cccc3=O)[C@H]1[C@@H](C(=O)NCc1ccccc1)[C@@H]2CO` is “inactive”; for `CCC(=O)N1C[C@H](O)COC[C@@H]2O[C@@H](CC(=O)NCc3ccccc3Cl)CC[C@H]21` it is “inactive”. On the same count and under the same terms, the entry for `COCC#Cc1cnc2c(c1)C(=O)N([C@H](C)CO)C[C@H](C)[C@H](CN(C)C(=O)C1CC1)O2` is “inactive”; for `O=C(C[C@H]1CC[C@H](NC(=O)Nc2ccc(C(F)(F)F)cc2)[C@H](CO)O1)NCc1cccc(F)c1` it is “inactive”; for `C[C@@H]1CCCCO[C@H](CN(C)Cc2ccncc2)[C@@H](C)CN([C@H](C)CO)C(=O)c2cc(N(C)C)ccc2O1` it is “inactive”. The same measure, in the same setting: then `Cc1noc(C)c1NC(=O)Nc1ccc2c(c1)C(=O)N([C@H](C)CO)C[C@@H](C)[C@H](CN(C)C(=O)Nc1ccc(F)cc1)OCCCC[C@@H](C)O2`, with “inactive”; and `CC(C)NC(=O)Nc1cccc2c1O[C@H](CN(C)C)[C@H](C)CN([C@H](C)CO)C2=O`, with “inactive”. Regarding `CO[C@@H]1CC[C@@H]2CCOc3c(C#N)cccc3C(=O)N(C)C[C@H](c3ccccc3)CC(=O)N(C)C[C@@H]1O2`, the result was inactive. Still for that read-out and setting: the entry for `O=C(C[C@@H]1CC[C@H]2[C@@H](COC[C@@H](O)CN2Cc2ccc(Cl)cc2)O1)NCc1cccc(F)c1` is “inactive”. On the same count and under the same terms, the entry for `C[C@@H]1CCCCO[C@@H](CN(C)Cc2ccncc2)[C@@H](C)CN([C@H](C)CO)C(=O)c2cc(NC(=O)c3ccncc3)ccc2O1` is “inactive”; for `Cc1cccc(C)c1NC(=O)CN1CCN(C(=O)CNC(=O)c2ccc(N3CCCC3=O)cc2)CC1` it is “inactive”.

For the molecule `COc1cccc(S(=O)(=O)N(C)C[C@@H]2Oc3ncc(-c4cccc(F)c4)cc3C(=O)N([C@H](C)CO)C[C@@H]2C)c1`, the call was inactive. The same measure, in the same setting: the entry for `Cc1cccc(C)c1NC(=O)CN1CCCC1` is “inactive”; for `CC(C)NC(=O)Nc1ccc2c(c1)CC(=O)N([C@@H](C)CO)C[C@@H](C)[C@@H](CN(C)S(=O)(=O)c1ccc(Cl)cc1)O2` it is “inactive”.

As to `O=C(C[C@@H]1C[C@@H]2c3cc(NC(=O)C4CCC4)ccc3O[C@@H]2[C@H](CO)O1)NCc1cccc(F)c1`, the molecule was classed as inactive. Same read-out and setting: then `CC(=O)NNC(=O)CSc1nnc(-c2ccccc2)c(-c2ccccc2)n1`, with “inactive”.

`CC(C)NC(=O)N(C)C[C@@H]1OCCCC[C@@H](C)Oc2ccc(NC(=O)c3ccccc3)cc2C(=O)N([C@H](C)CO)C[C@H]1C`: the outcome was inactive. On the same count and under the same terms, then `C/C=C/c1ccc([C@@H]2[C@@H](CNC(=O)C3CC3)N(C(=O)CC)[C@H]2CO)cc1`, with “inactive”.

A further assay in a line: C. neoformans lysis by adenylate kinase leakage – AK release luminescence, cherry-picks, dose response (AID 687000).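 Also: luminescent detection of adenylate kinase leaking from lysed yeast.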 Particulars: 4 h, 100% = twice the neutral-control signal; series mostly up to 15 µM.
Consider `C[C@@H]1CN([C@@H](C)CO)C(=O)c2cccc(NC(=O)C3CC3)c2O[C@@H]1CN(C)C`, for which the result was inactive.

On to `C[C@H]1CCCCO[C@H](CN(C)C(=O)c2ccncc2)[C@@H](C)CN([C@@H](C)CO)C(=O)c2cc(NC(=O)Cc3ccccc3)ccc2O1`, for which the molecule was called inactive. Still for that read-out and setting: then `O=C(O)C/C(=C\c1cccc(NC(=O)c2ccccc2Cl)c1)c1nc2ccccc2s1`, with “inactive”. As to `C[C@@H]1CN([C@@H](C)CO)C(=O)c2cccc(NC(=O)Nc3ccccc3)c2O[C@H]1CN(C)S(=O)(=O)c1cn(C)cn1`, the call was inactive. Still for that read-out and setting: the entry for `O=C(CN(c1ccccc1)S(=O)(=O)c1ccc(F)cc1)NC1CCS(=O)(=O)C1` (stereo unspecified) is “inactive”; for `Cc1ccc(C)c(NC(=O)C2(C)CCCN2C(=O)C(C)C)c1` (stereo unspecified) it is “inactive”; for `COc1ccc(CN(C)C[C@@H]2Oc3c(NC(=O)Nc4cccc5ccccc45)cccc3C(=O)N([C@@H](C)CO)C[C@@H]2C)cc1` it is “inactive”. The same measure, in the same setting: then `C[C@H](CO)N1C[C@H](C)[C@H](CN(C)C(=O)Nc2cccc3ccccc23)Oc2ccc(NC(=O)Nc3ccccc3)cc2C1=O`, with “inactive”; and `C[C@@H]1CCCCO[C@H](CN(C)C(=O)Nc2ccc(F)cc2)[C@H](C)CN([C@@H](C)CO)C(=O)c2cc(NS(=O)(=O)c3ccc(Cl)cc3)ccc2O1`, with “inactive”; and `CCS(CC)=NS(=O)(=O)c1ccc(NC(C)=O)cc1`, with “inactive”. For `Cc1ccc(NC(=O)C2(C)CCN2C(=O)CC2CC2)cc1C` (stereo unspecified), the molecule was classed as inactive.

Consider `CCNC(=O)Nc1ccc2c(c1)C(=O)N(C)[C@H]1CC[C@H](CC(=O)N[C@@H](C)c3ccccc3)O[C@H]1CO2`, for which the result was inactive. On the same count and under the same terms, then `Cc1noc(C)c1NC(=O)Nc1ccc2c(c1)C(=O)N(C)[C@H]1CC[C@H](CC(=O)N[C@H]3CCN(Cc4ccccc4)C3)O[C@H]1CO2`, with “inactive”.

In the case of `C[C@H](CO)N1C[C@H](C)[C@H](CN(C)C(=O)c2ccccn2)Oc2ncc(-c3ccccc3)cc2C1=O`, the outcome was inactive. As to `C[C@H]1CCCCO[C@@H](CN(C)C(=O)c2ccccc2)[C@@H](C)CN([C@@H](C)CO)C(=O)c2cc(NC(=O)c3ccncc3)ccc2O1`, the result was inactive.

On to `COc1ccc(NC(=O)Nc2ccc3c(c2)C(=O)N([C@@H](C)CO)C[C@@H](C)[C@H](CN(C)C(=O)Cc2ccccc2)OCCCC[C@H](C)O3)cc1`, for which the outcome was inactive. As for `Cc1cc(C)c(NC(=O)C(C)N2CCCCCC2)c(C)c1` (stereo unspecified), the result was inactive. The same measure, in the same setting: then `N#Cc1ccc(C23CC4(C2)[C@H](CN(Cc2ccc(-c5ccccc5)cc2)[C@@H]4c2ccccc2)C3c2ccc(C(F)(F)F)cc2)cc1` (stereo partly specified), with “inactive”; and `C[C@@H]1CN([C@H](C)CO)C(=O)c2c(c3ccccc3n2C)-c2ccccc2CO[C@H]1CN(C)S(=O)(=O)c1cccs1`, with “inactive”; and `C[C@H]1CN([C@@H](C)CO)C(=O)Cc2cc(NC(=O)CCCCCC(=O)Nc3ccccc3N)ccc2O[C@H]1CN(C)C(=O)Nc1ccccc1`, with “inactive”. Same read-out and setting: the entry for `C[C@@H]1CCCCO[C@@H](CN(C)S(=O)(=O)c2cccs2)[C@H](C)CN([C@@H](C)CO)C(=O)c2cc(NC(=O)CCC(F)(F)F)ccc2O1` is “inactive”; for `CCC(=O)N1[C@@H]2Cn3c(cccc3=O)[C@H]1[C@@H](C(=O)NCc1ccccc1)[C@@H]2CO` it is “inactive”; for `CCC(=O)N1C[C@H](O)COC[C@@H]2O[C@@H](CC(=O)NCc3ccccc3Cl)CC[C@H]21` it is “inactive”. The same measure, in the same setting: then `COCC#Cc1cnc2c(c1)C(=O)N([C@H](C)CO)C[C@H](C)[C@H](CN(C)C(=O)C1CC1)O2`, with “inactive”; and `O=C(C[C@H]1CC[C@H](NC(=O)Nc2ccc(C(F)(F)F)cc2)[C@H](CO)O1)NCc1cccc(F)c1`, with “inactive”. Regarding `C[C@@H]1CCCCO[C@H](CN(C)Cc2ccncc2)[C@@H](C)CN([C@H](C)CO)C(=O)c2cc(N(C)C)ccc2O1`, the call was inactive.

With `Cc1noc(C)c1NC(=O)Nc1ccc2c(c1)C(=O)N([C@H](C)CO)C[C@@H](C)[C@H](CN(C)C(=O)Nc1ccc(F)cc1)OCCCC[C@@H](C)O2`, the outcome was inactive. On the same count and under the same terms, then `CC(C)NC(=O)Nc1cccc2c1O[C@H](CN(C)C)[C@H](C)CN([C@H](C)CO)C2=O`, with “inactive”; and `CO[C@@H]1CC[C@@H]2CCOc3c(C#N)cccc3C(=O)N(C)C[C@H](c3ccccc3)CC(=O)N(C)C[C@@H]1O2`, with “inactive”; and `O=C(C[C@@H]1CC[C@H]2[C@@H](COC[C@@H](O)CN2Cc2ccc(Cl)cc2)O1)NCc1cccc(F)c1`, with “inactive”.

`C[C@@H]1CCCCO[C@@H](CN(C)Cc2ccncc2)[C@@H](C)CN([C@H](C)CO)C(=O)c2cc(NC(=O)c3ccncc3)ccc2O1`: the call was inactive. On the same count and under the same terms, the entry for `Cc1cccc(C)c1NC(=O)CN1CCN(C(=O)CNC(=O)c2ccc(N3CCCC3=O)cc2)CC1` is “inactive”. `COc1cccc(S(=O)(=O)N(C)C[C@@H]2Oc3ncc(-c4cccc(F)c4)cc3C(=O)N([C@H](C)CO)C[C@@H]2C)c1`: the result was inactive. With `Cc1cccc(C)c1NC(=O)CN1CCCC1`, the molecule was called inactive. Still for that read-out and setting: then `CC(C)NC(=O)Nc1ccc2c(c1)CC(=O)N([C@@H](C)CO)C[C@@H](C)[C@@H](CN(C)S(=O)(=O)c1ccc(Cl)cc1)O2`, with “inactive”; and `O=C(C[C@@H]1C[C@@H]2c3cc(NC(=O)C4CCC4)ccc3O[C@@H]2[C@H](CO)O1)NCc1cccc(F)c1`, with “inactive”. On the same count and under the same terms, the entry for `CC(=O)NNC(=O)CSc1nnc(-c2ccccc2)c(-c2ccccc2)n1` is “inactive”; for `CC(C)NC(=O)N(C)C[C@@H]1OCCCC[C@@H](C)Oc2ccc(NC(=O)c3ccccc3)cc2C(=O)N([C@H](C)CO)C[C@H]1C` it is “inactive”; for `C/C=C/c1ccc([C@@H]2[C@@H](CNC(=O)C3CC3)N(C(=O)CC)[C@H]2CO)cc1` it is “inactive”.
